A selection follows.
aSyn UTR act: Activators working through SNCA 5'UTR binding (MLPCN) | alpha-synuclein 5'UTR reporter, activators screen | activity score, % (tested at 7.5 µM), hits read low | 300,000 compounds, 7.1% hits | AID 1814; in the data active means activity score below about -60%
Starred values were filed as active, the others as inactive.

Screening Cc1c(C(=O)Nc2ccccc2F)cnn1-c1ccccc1 returned aSyn UTR act -163*.
`COc1ccc(C2CC(c3ccc(Cl)cc3)=NN2C(C)=O)cc1` (stereo not drawn) gave aSyn UTR act -116*.
O=C(CCSc1ccccc1)N1CCCC1 was read as aSyn UTR act -80*.
For c1ccc(-c2cn3nc(-c4ccccc4)sc3n2)cc1 the results were aSyn UTR act 101.
Cc1ccc(OCc2ccc(C(=O)N3CCOCC3)cc2)cc1C was read as aSyn UTR act -66*.
For O=C(Nc1cccc(Cl)c1)c1ccc2c(=O)n3c(nc2c1)CCCCC3 the results were aSyn UTR act -217*.
`Cc1cc([N+](=O)[O-])ccc1NC(=O)c1cc2ccccc2o1` gave aSyn UTR act -115*.
Screening O=c1c2ccccc2nc2c3ccccc3c(NCc3ccco3)nn12 returned aSyn UTR act -82*.
Clc1ccc(-c2cc(CN3CCCCC3)no2)cc1Cl was read as aSyn UTR act -114*.
For Cc1cccc(CSc2ccc(-c3ccco3)nn2)c1 the results were aSyn UTR act -174*.
`Fc1cccc(Nc2cc(-n3cccn3)ncn2)c1` gave aSyn UTR act -147*.
For CC(=O)c1ccc(NC(=O)c2cc3nc4c(c(C(F)(F)F)n3n2)CCCC4)cc1 the results were aSyn UTR act -75*.
`Cc1oc2cc(O)ccc2c(=O)c1-c1cnn(-c2ccccc2)c1` gave aSyn UTR act -77*.
`COc1ccc(-c2nn(-c3ccccc3)cc2/C=N/NC(=O)c2ccc3c(c2)OCO3)cc1` gave aSyn UTR act -116*.
For O=C1NC(c2cccc(Br)c2)=N/C1=C\c1ccco1 the results were aSyn UTR act -106*.
O=C(Nc1ccc(F)cc1Cl)c1ccc2c(=O)n3c(nc2c1)CCCCC3 was read as aSyn UTR act -144*.
`O=C(CSc1nc2ccccc2[nH]1)c1ccc(Cl)s1` gave aSyn UTR act -113*.
For c1ccc2c(c1)Cc1cc(CN3CCOCC3)ccc1-2 the results were aSyn UTR act -113*.
O=C(Nc1ncc(Cc2ccc(SC(F)F)cc2)s1)c1ccccc1 was read as aSyn UTR act 68.
Screening O=C(/C=C/c1ccc(O)c([N+](=O)[O-])c1)c1ccc2ccccc2c1 returned aSyn UTR act -124*.
O=c1c(-c2ccc(Cl)cc2)cnc2n1CCS2 was read as aSyn UTR act -83*.
For S=C(N/N=C/c1ccc2c(c1)OCO2)NC1CC2CCC1C2 (stereo not drawn) the results were aSyn UTR act -128*.
Screening Cc1ccc(/C(N)=N/OC(=O)CCCc2ccccc2)cc1 returned aSyn UTR act -68*.
COc1c(O)ccc(/C=C(\C#N)c2nc3ccccc3[nH]2)c1[N+](=O)[O-] was read as aSyn UTR act -92*.
For Cc1cc(NC(=S)NC(=O)C2CC2)ccc1Br the results were aSyn UTR act -114*.
Screening Fc1ccc(/C=N/Nc2cc(N3CCOCC3)ncn2)cc1 returned aSyn UTR act -88*.
COc1ccc(CCNC(=O)c2ccc3c(c2)OCCO3)cc1 was read as aSyn UTR act -135*.
`COc1ccc(-c2nn(-c3ccccc3)cc2/C=N/NC(N)=S)cc1OC` gave aSyn UTR act 90.
Cc1cc(-c2ccc(N3CCOCC3)cc2)nc2ccccc12 was read as aSyn UTR act -307*.
For CC(NC(=O)c1cc(COc2cccc(C(F)(F)F)c2)on1)c1nccs1 (stereo not drawn) the results were aSyn UTR act -62*.
`CC(C)c1ccc(/C=C/C(=O)NC(=S)Nc2ccc(CN3CCOCC3)cc2)cc1` gave aSyn UTR act -130*.
CC(=O)c1cccc(NC(=O)CSCc2ccccc2)c1 was read as aSyn UTR act -100*.
For CCc1ccc(C(=O)COC(=O)c2ccc(-c3nnc(-c4ccccc4)o3)cc2)cc1 the results were aSyn UTR act -161*.
`Cc1ocnc1C(=O)Nc1ccc(Cl)cc1` gave aSyn UTR act -167*.
For CCn1c(=N)n(CC(=O)c2ccc(Cl)c(Cl)c2)c2ccccc21 the results were aSyn UTR act -186*.
`CNC(=O)c1c(NC(=O)c2nc3ccccc3s2)sc2c1CCC2` gave aSyn UTR act -256*.
For c1ccc(CN2CCC(Nc3nc(-c4ccccc4)nc4ccccc34)CC2)cc1 the results were aSyn UTR act 72.
Screening Cc1ccc(C(=O)N2CCN(S(=O)(=O)c3ccccc3[N+](=O)[O-])C2)cc1 returned aSyn UTR act -65*.
For O=C(NCCCN1CCOCC1)C(=O)N/N=C/c1c2ccccc2cc2ccccc12 the results were aSyn UTR act 67.
CCC(=O)NCCc1nc2cc(NC(=O)c3cccc([N+](=O)[O-])c3)ccc2n1C was read as aSyn UTR act -70*.
